This passage reports activation results from PubChem BioAssay AID652067 (The Scripps Research Institute Molecular Screening Center, 2013).

Out of some 370,000 compounds screened, about 5,400 (1.5%) were called active. This is one part of a sample in which actives are shown more often than they occur.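 The calls were made as follows: active = activation above the mean of all tested compounds plus 3 SD (cut at about 5.5% in these data); inactive = the rest.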

This assay relates to DAF-12 nuclear receptor (Haemonchus contortus). Nature of the assay: H. contortus DAF-12 nuclear receptor activators, primary screen, cell-based, luminescence, HEK293, lit1-tk-luc reporter (AID 652067).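 Also: 100% = response to 3 µM Δ7-dafachronic acid high control.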 Conditions: HEK293 hcDAF-12 lit1-tk-luc reporter, at 6.8 µM, active compounds read high, 0% DMSO, 100% Δ7-dafachronic acid.
Consider `COC(=O)[C@]12C[C@H](CC(=O)NCc3cccc(C(F)(F)F)c3)C(=O)N(Cc3ccc4c(c3)OCO4)C1=C[C@H](COCc1ccccc1)O[C@@H]2C`, for which the activation was 0.41% (inactive).

Consider `O=C(CSc1nnc(-c2ccccn2)n1-c1ccccc1)Nc1ccc2cn[nH]c2c1`, for which the activation is 1.82% (inactive).

Turning to `O=C(CSc1nnc(-c2ccccn2)n1-c1ccc(Cl)cc1)Nc1ccccc1-c1ccccc1`, the activation is -4.12% (inactive).

Regarding `O=C(CCOc1ccccc1)NCc1ccccc1`, the activation is 0.79% (inactive).

Regarding `Cc1cc(NC(=O)c2ccco2)c(=O)n(Cc2c(F)cccc2Cl)c1`, the activation was -0.57% (inactive).

With `COc1ccc(-n2nnnc2-c2nc3ccccc3s2)cc1`, the activation is 9.22% (active).

Consider `Cc1cccc(Nc2nnc(SCC(=O)c3c(N)n(C4CC4)c(=O)[nH]c3=O)s2)c1C`, for which the activation is -1.19% (inactive).

In the case of `O=C(NC(=S)Nc1cccc2c(O)cccc12)c1cccc(Br)c1`, the activation was 1.98% (inactive).

With `CCOC(=O)c1c(NC(=S)SC)sc(C(=O)N2CCc3ccccc3C2)c1C`, the activation was -0.42% (inactive).

Take `O=C(NCc1ccccc1)[C@H]1CCCN1C(=O)[C@H]1CCCN1C(=O)N1CCOCC1`: the activation was 0.81% (inactive).

Consider `CCCS(=O)(=O)Nc1c(C(=O)O)[nH]c2ccccc12`, for which the activation is 3.5% (inactive).

`CCOC(=O)c1ccccc1NC(=O)c1c(N)n(C)c(=O)[nH]c1=O`: the activation is -0.79% (inactive).

With `O=C(OC12CCCN(C1)/C(=C/c1ccccc1)C2)c1ccco1` (stereo unspecified), the activation is -0.35% (inactive).

Consider `C[C@@H]1ON(C)[C@H]2C[C@H]3c4[nH]c5cccc(-c6ccc7c(c6)OCO7)c5c4CCN3C[C@@H]12`, for which the activation was -1.17% (inactive).

For `COc1ccc(-n2c(SCC(=O)Nc3ccccc3-c3ccccc3)nnc2-c2cccnc2)cc1`, the activation is -2.71% (inactive).

Consider `Cc1ccc(-n2c(SCC(=O)Nc3cccc4ccccc34)nnc2-c2ccco2)cc1`, for which the activation is -2.24% (inactive).

Consider `O=C(NCc1ccccc1)[C@@H]1CCCN1C(=O)[C@@H](NS(=O)(=O)c1ccc(F)cc1F)C1CCCCC1`, for which the activation is -1.11% (inactive).

For `CCOc1ccc(-n2c(SCC(=O)Nc3cc(C)c(NC(=O)c4ccccc4)cc3OC)nnc2-c2cccc(Cl)c2)cc1`, the activation was -2.73% (inactive).

With `O=C(NC1CCC1)c1ccc(C#CC2CC2)cn1`, the activation is 1.58% (inactive).

For the compound `COC(=O)[C@]12C[C@H](CC(=O)NCCCCc3ccccc3)C(=O)N(Cc3ccc4c(c3)OCO4)C1=C[C@H](C(C)(C)C)O[C@@H]2C`, the activation is 2.01% (inactive).

For the compound `C=CCn1c(CCNC(=O)c2cccs2)n[nH]c1=S`, the activation was 1.16% (inactive).

For `CCOc1ccc(NC(=O)CCS(=O)(=O)c2ccc3c(c2)CCCN3C(=O)CC)cc1`, the activation was -1.11% (inactive).

For `CN(C)S(=O)(=O)c1cccc(C(=O)N/N=C\c2ccco2)c1`, the activation is 0.08% (inactive).

In the case of `Cc1ccc(C(=O)NCC(=O)O)s1`, the activation is -0.44% (inactive).

`COc1cc(OC)cc(-c2cc3ccc(F)cc3cn2)c1`: the activation is 3.13% (inactive).

Regarding `CN(CCOc1ccccc1)C(=O)c1cc(COc2c(F)cccc2F)on1`, the activation is -1.26% (inactive).

On to `CC(=O)c1ccc(N=C2SCCCN2C(=O)C2CCCCC2)cc1`, for which the activation was 1.46% (inactive).

With `CC1CCCN(c2cccc3c2S(=O)(=O)N(Cc2ccc(F)cc2)[C@@H](C)[C@H](c2ccccc2)O3)C1` (stereo partly specified), the activation was -1.13% (inactive).

As to `Fc1ccc2nc(Nc3nc4c(s3)CCCC4)sc2c1`, the activation was 10% (active).

With `COc1cccc(CC(=O)N2CCN(C(=O)C(=O)c3cccc(C(F)(F)F)c3)CC2)c1`, the activation is 1.16% (inactive).

Take `Nc1ccn([C@@H]2O[C@H](C(=O)N[C@H]3CCCCNC3=O)[C@@H](O)[C@H]2O)c(=O)n1`: the activation is 0.58% (inactive).

As for `C[C@H](CO)N1C[C@H](C)[C@@H](CN(C)C(=O)Nc2ccccc2F)OCc2cn(nn2)CCCC1=O`, the activation was -0.15% (inactive).

On to `CCCCn1c(N)c(N(CCOC)C(=O)c2cccc(S(=O)(=O)N3CCCCC3)c2)c(=O)[nH]c1=O`, for which the activation is -0.97% (inactive).

Take `Nc1ccc2[nH]c(=S)sc2c1`: the activation was 7.75% (active).

`Cc1csc(NC(=O)Nc2ccccc2[N+](=O)[O-])n1`: the activation is 13.9% (active).

For the compound `C/C(=N\N(C)C)c1ccc(OCCOc2ccc([N+](=O)[O-])cc2)cc1`, the activation is -0.12% (inactive).

On to `Cc1ccc2cc(/C=N/Nc3ccc(C(=O)O)cc3)c(Cl)nc2c1`, for which the activation was 10.2% (active).

Regarding `COc1ccc(-c2cc3ncccc3cn2)cc1`, the activation was 7.99% (active).

As to `N#Cc1ccccc1NC(=O)COc1c(Br)cc(Br)c2cccnc12`, the activation was 5.88% (active).

For the compound `C=CCOC/C=C/C#CCN(CC=C)Cc1ccc(OC)cc1OC`, the activation is -3.48% (inactive).

In the case of `O=C(c1cc(C2CCCCN2S(=O)(=O)c2ccccc2)on1)N1CCOCC1` (stereo unspecified), the activation is -0.3% (inactive).

With `O=C(CSCc1ccccc1)N1CCc2ccccc21`, the activation was 6.78% (active).

With `O=C1CC[C@@]23CCCN2C(=O)CCC[C@H]3[C@H]1Cc1ccccc1`, the activation was -0.12% (inactive).

Turning to `C[C@H]1[C@H](NC(=O)c2cccc(N(C)C)c2)CC[C@@]23CCCN2C(=O)CCC[C@@H]13`, the activation is -1.72% (inactive).

`CCn1c(NC(=O)c2nn(C)cc2Br)nc2ccccc21`: the activation was -2.93% (inactive).

`Cc1cc(-c2ccccc2)n2nc(C)c(-c3ccccc3)c2n1`: the activation was -0.96% (inactive).

As for `Cn1c(=O)c(Sc2ccc(Cl)cc2)c(O)c2ccccc21`, the activation is 2.05% (inactive).

Consider `Cc1no[n+]([O-])c1COc1ccccc1/C=C1\NC(=S)NC1=O`, for which the activation was -0.17% (inactive).

`O=C(Nc1ccc(Cl)cc1)C1c2cccc[n+]2CC(=O)N1Cc1ccc2c(c1)OCO2` (stereo unspecified): the activation was 6.69% (active).

On to `O=C(NCCC1=CCCCC1)C1CCN(S(=O)(=O)c2ccc(Cl)s2)CC1`, for which the activation is -1.29% (inactive).

`O=C(Nc1ccccc1)O/N=C1\CCCCC1c1ccc([N+](=O)[O-])cc1[N+](=O)[O-]` (stereo unspecified): the activation was -1.35% (inactive).

For `O=C(Nc1cccc2cccnc12)c1cccc(Cl)c1`, the activation was 5.97% (active).

With `O=C(NC1CCCC1)C1CSCCS(=O)(=O)N1Cc1ccccc1` (stereo unspecified), the activation is -0.49% (inactive).

As for `CC(C)(C)n1nc(C2CC2)c(Br)c1NC(=O)c1ccccc1F`, the activation was -0.41% (inactive).

With `Cc1csc(SCC(=O)Nc2ccc(C)c(S(=O)(=O)N(C)C)c2)n1`, the activation was -0.11% (inactive).

In the case of `O=C(CSC(=S)N1CCOCC1)c1ccccc1`, the activation is 6.9% (active).

Consider `CCCCCCCCN1C(=O)[C@@H](CC(=O)N2CCN(C(=O)OCC)CC2)C[C@@]2(C(=O)OC)C1=C[C@H](C1CCCC1)O[C@@H]2C`, for which the activation was -0.68% (inactive).

For `Cc1ccnc(NC(=O)CCCOc2ccccc2)c1`, the activation was 2.54% (inactive).

Turning to `COc1ccc(OC)c(NC(=O)Cn2c(=O)oc3ccccc32)c1`, the activation is -1.37% (inactive).

For `COC(=O)[C@@]12CCCCC=C1N(CCc1ccc(Cl)cc1)C(=O)[C@H]2CC(=O)NCc1ccc(OC)c(OC)c1`, the activation is -2.23% (inactive).

As to `CC(=O)OCC(C)n1c(=O)c2ccccc2n1C(C)=O` (stereo unspecified), the activation was -0.22% (inactive).

Regarding `CCN(C(=O)[C@@H](C1CC1)[C@@H](O)c1ccc2ccccc2c1)c1ccccc1`, the activation is -0.38% (inactive).

As to `COC(=O)C1=C(C)N(Cc2ccc(F)cc2)C(=S)NC1c1cccc(Cl)c1` (stereo unspecified), the activation is -0.58% (inactive).

`Cc1ccc(CSc2nnc(SCC(=O)NN=Cc3cc(Br)ccc3F)s2)cc1`: the activation is -0.88% (inactive).

Consider `O=C(c1c[nH]c2ccccc12)N1CCC(Oc2cccnc2)CC1`, for which the activation was 1.45% (inactive).

Take `Cn1c(=N)n(CC(O)c2ccccc2)c2ccccc21` (stereo unspecified): the activation is 6.33% (active).

Turning to `Cc1ccc(NC(=O)Nc2cc(C)nn2-c2ccccc2)cc1`, the activation was -0.41% (inactive).

As for `Cc1cccc(C(=O)Nc2c(-c3ccc(F)cc3)nc3ncccn23)c1`, the activation was -3.14% (inactive).

With `O=C(CNC(=O)c1ccc2ccccc2c1)Nc1ncccc1O`, the activation is 0.18% (inactive).

As for `O=C(O)CSc1nccc2ccccc12`, the activation is 0.9% (inactive).

Regarding `CCCCNc1cccc2c1S(=O)(=O)N[C@@H](C)CO2`, the activation was 2.03% (inactive).

With `COc1cc(SC)ccc1C(=O)Nc1cc(C)ccn1`, the activation was 9.16% (active).

`S=C(Nc1ccccc1)Nc1ccc2ccccc2c1`: the activation was 6.41% (active).

For the compound `COc1ccccc1C(=O)NCc1nnc(SC(C)C(=O)Nc2nccs2)n1C` (stereo unspecified), the activation was 6.99% (active).

For `COc1cccc(N(C)C(=O)[C@@H](C)[C@@H](O)c2ccc3ccccc3c2)c1`, the activation is -0.46% (inactive).

Take `O=C(C(=O)N1CCC(CNS(=O)(=O)Cc2ccccc2)CC1)c1cc2ccccc2o1`: the activation was -0.72% (inactive).

As to `CCCNC(=O)Nc1ccc2c(c1)C(=O)N(C)[C@H]1CC[C@H](CC(=O)NCC3CCCCC3)O[C@@H]1CO2`, the activation is 1.19% (inactive).

As for `C/C(=N\NC(=S)NC1CCCCC1)c1ccc(C)o1`, the activation was -1.13% (inactive).

For `Cc1cc(=O)[nH]c(SCC(=O)Nc2ccc(F)cc2F)n1`, the activation was -0.74% (inactive).

Take `O=C(NS(=O)(=O)c1cccs1)[C@H]1O[C@@H](n2ccc(=O)[nH]c2=O)[C@H](O)[C@@H]1O`: the activation was 1.29% (inactive).

Regarding `COC(=O)Cc1nnn2c1[C@H](C)[C@@H](OC)c1cc(Br)ccc1-2`, the activation was -1.33% (inactive).

On to `Cc1noc(C)c1/C=N/Nc1ccc2ccccc2n1`, for which the activation is 7.4% (active).

As for `O=C(Cn1ccc([N+](=O)[O-])n1)NCc1cccs1`, the activation is 10.1% (active).

Regarding `Cc1nc(NC(=O)C(C)(C)C)sc1[N+](=O)[O-]`, the activation is -0.38% (inactive).

As to `Cc1ccc(NC(=O)c2ccc(Cl)nc2)cc1S(=O)(=O)N1CCOCC1`, the activation is -0.39% (inactive).

In the case of `O=C(CCCOc1ccccc1)Nc1cccc(C(=O)O)c1`, the activation was -0.3% (inactive).
